The campaign covered roughly 39,000 compounds. About 1,500 (3.8%) were called active. For the sample, actives were picked, then their nearest neighbours and some compounds at random.
The molecules below were run on HSkMC (human skeletal muscle cells) (assay: cytotoxicity call (relative viability < 0.9)). Details: 10 µM.

SMILES	cytotoxicity call
C[C@H]1CN([C@@H](C)CO)C(=O)c2cccc(NC(=O)Nc3ccc(C(F)(F)F)cc3)c2O[C@H]1CN(C)Cc1ccc(Oc2ccccc2)cc1	active
O=C(N[C@H]1C=C[C@H](CC(=O)N2CCOCC2)O[C@H]1CO)c1ccc2c(c1)OCO2	inactive
COc1ccc(S(=O)(=O)N(C)C[C@@H]2Oc3ccc(NC(=O)Cn4cnnn4)cc3C(=O)N([C@@H](C)CO)C[C@H]2C)cc1	inactive
COc1ccc(NC(=O)Nc2ccc3c(c2)C(=O)N([C@H](C)CO)C[C@H](C)[C@@H](CN(C)Cc2ccc4c(c2)OCO4)OCCCC[C@H](C)O3)cc1	inactive
COc1ccc([Si](C)(C)[C@@H]2[C@@H](CCO)O[C@]3(C(=O)N(Cc4ccc(N(C=O)c5ccccc5)cc4)c4ccccc43)[C@H]2C)cc1	inactive
CCS(=O)(=O)N1C[C@]2(C1)CN([C@@H](CO)c1c2c2ccc(cc2n1C)OC)C(=O)Nc1cccc(c1)F	inactive
C[C@@H]1CN([C@@H](C)CO)C(=O)Cc2cc(NC(=O)CCC(F)(F)F)ccc2O[C@@H]1CN(C)S(=O)(=O)c1ccccc1	inactive
CN1CCN(C)C1=O	inactive
CN(C)CC#Cc1ccc([C@H]2[C@@H](CO)N3CCCCN(C(=O)CN(C)C)C[C@@H]23)cc1	inactive
C[C@@H]1CN([C@H](C)CO)C(=O)Cc2cc(NC(=O)Cn3cnnn3)ccc2O[C@@H]1CN(C)Cc1ccccc1	inactive
COCC(=O)N1C[C@@H](C)[C@@H](OC)CN(C)C(=O)c2cc(NC(=O)c3ccc(F)cc3)ccc2OC[C@H]1C	inactive
COc1ccc(S(=O)(=O)Nc2ccc3c(c2)C(=O)N([C@H](C)CO)C[C@@H](C)[C@@H](CN(C)Cc2ccncc2)O3)cc1	inactive
CC(C)(C)c1cc(NC(=O)Nc2ccc(-c3cn4c(n3)sc3cc(OCCN5CCOCC5)ccc34)cc2)no1	active
COc1ccc(S(=O)(=O)N(C)C[C@H]2Oc3ccc(NC(=O)Cc4ccccc4)cc3C(=O)N([C@H](C)CO)C[C@@H]2C)cc1	active
CO[C@H](CN(C)S(=O)(=O)c1ccc(C)cc1)[C@H](C)CN([C@@H](C)CO)S(=O)(=O)c1cccc(Cl)c1	inactive
C[C@@H]1CN([C@@H](C)CO)C(=O)Cc2cc(NS(=O)(=O)c3ccccc3)ccc2O[C@@H]1CN(C)Cc1ccc(Cl)c(Cl)c1	active
COc1ccc(S(=O)(=O)Nc2ccc3c(c2)C(=O)N([C@@H](C)CO)C[C@H](C)[C@H](CN(C)C(=O)Nc2cccc4ccccc24)OCCCC[C@H](C)O3)cc1	inactive
C[C@H](CO)N1C[C@H](C)[C@@H](CN(C)C(=O)Cc2ccncc2)Oc2ncc(C#CC3(O)CCCC3)cc2C1=O	inactive
COCC(=O)N1C[C@H](C)[C@H](OC)CN(C)C(=O)c2cc(NC(=O)c3cc(C)on3)ccc2OC[C@H]1C	inactive
C[C@H](CO)N1C[C@H](C)[C@H](CN(C)Cc2cccc(C(F)(F)F)c2)Oc2ncc(-c3cccc(C(F)(F)F)c3)cc2C1=O	active
Cc1ccc(S(=O)(=O)N[C@H]2CC[C@@H](CC(=O)N3CCC(Cc4ccccc4)CC3)O[C@H]2CO)cc1	inactive
C[C@@H]1CN([C@H](C)CO)C(=O)c2cc(NC(=O)Nc3cccc4ccccc34)ccc2O[C@@H](C)CCCCO[C@@H]1CN(C)Cc1ccc2c(c1)OCO2	active
O=c1n(-c2ccc(F)cc2)nc2n1CCCN2	inactive

SMILES	cytotoxicity call
Cc1ccc(C(=O)O)c(=O)[nH]1	inactive
CCS(=O)(=O)N(C)C[C@@H]1OCc2ccccc2-c2c(n(C)c3ccccc23)C(=O)N([C@@H](C)CO)C[C@@H]1C	inactive
C[C@@H]1CCCCO[C@H](CN(C)S(=O)(=O)c2cccs2)[C@@H](C)CN([C@@H](C)CO)C(=O)c2cc(NC(=O)Nc3cccc4ccccc34)ccc2O1	inactive
COc1ccc(CNC(=O)C[C@H]2C[C@H]3c4cc(NC(=O)NC5CCCC5)ccc4O[C@H]3[C@@H](CO)O2)cc1	inactive
O=C(O)c1cn(C2CC2)c2cc(N3CCC(O)(COc4ccc(N5C[C@H](CO)OC5=O)cc4F)CC3)c(F)cc2c1=O	inactive
C[C@H](CO)N1C[C@H](C)[C@@H](CN(C)C(=O)Nc2cccc(F)c2)Oc2cc(C#CC3(O)CCCC3)ccc2S1(=O)=O	inactive
C[C@H](CO)N1C[C@H](C)[C@H](CN(C)Cc2ccc(-c3ccccc3)cc2)Oc2ccc(NS(=O)(=O)c3cccs3)cc2C1=O	inactive
C[C@H](CO)N1C[C@H](C)[C@@H](CN(C)C(=O)Nc2ccc(C(F)(F)F)cc2)OCCCC[C@H](C)Oc2ccc(NS(=O)(=O)c3ccccc3)cc2C1=O	inactive
C[C@@H]1CN([C@H](C)CO)C(=O)c2cc(NC(=O)Nc3ccc(F)cc3)ccc2O[C@@H]1CN(C)Cc1ccc(Oc2ccccc2)cc1	active
C[C@@H](NC(=O)C[C@H]1C=C[C@H](NC(=O)CN2CCOCC2)[C@@H](CO)O1)c1ccccc1	inactive
COc1cccc(S(=O)(=O)N(C)C[C@H]2Oc3ncc(C#CC(C)C)cc3C(=O)N([C@H](C)CO)C[C@H]2C)c1	inactive
C[C@H]1CCCCO[C@@H](CN(C)Cc2ccc(C(F)(F)F)cc2)[C@@H](C)CN([C@@H](C)CO)C(=O)c2cc(N(C)C)ccc2O1	inactive
COc1ccc(CN(C)C[C@H]2Oc3ccc(NC(=O)CCN4CCOCC4)cc3CC(=O)N([C@@H](C)CO)C[C@@H]2C)cc1	inactive
C[C@@H]1CN([C@H](C)CO)C(=O)c2cc(NC(=O)Nc3ccc(C(F)(F)F)cc3)ccc2O[C@H]1CN(C)Cc1ccc(-c2ccccc2)cc1	active
C[C@@H]1CN([C@H](C)CO)C(=O)c2cc(NC(=O)Cn3cnnn3)ccc2O[C@@H]1CN(C)S(C)(=O)=O	inactive
CC(C)C#Cc1cnc2c(c1)C(=O)N([C@H](C)CO)C[C@H](C)[C@H](CN(C)S(=O)(=O)c1cn(C)cn1)O2	inactive
C[C@H]1CN([C@@H](C)CO)C(=O)c2c(c3ccccc3n2C)-c2ccccc2CO[C@@H]1CN(C)S(=O)(=O)c1ccc(Cl)cc1	inactive
C[C@H]1CN([C@@H](C)CO)C(=O)c2cc(NC(=O)Cc3ccccc3)ccc2O[C@@H]1CN(C)C(=O)Nc1cccc2ccccc12	inactive
COC1C(OC(N)=O)C(O)C(Oc2ccc3c([O-])c(NC(=O)c4ccc(O)c(CC=C(C)C)c4)c(=O)oc3c2C)OC1(C)C.[Na+] (stereo not drawn)	inactive
C[C@H](CO)N1C[C@H](C)[C@@H](CN(C)Cc2ccc(-c3ccccc3)cc2)Oc2ccc(NC(=O)Nc3cccc4ccccc34)cc2CC1=O	inactive
COc1ccc(NC(=O)Nc2cccc3c2O[C@@H](CN(C)Cc2ccc(Oc4ccccc4)cc2)[C@H](C)CN([C@@H](C)CO)C3=O)cc1	inactive
COc1cc(C2c3cc4c(cc3C(OC3OC5COC(C)OC5C(O)C3O)C3COC(=O)C23)OCO4)cc(OC)c1O (stereo not drawn)	inactive
C[C@H](CO)N1C[C@H](C)[C@@H](CN(C)C(=O)c2ccccc2)OCCCC[C@H](C)Oc2ccc(NC(=O)NC3CCCCC3)cc2C1=O	inactive

SMILES	cytotoxicity call
O=C(NO)c1cccc(C(=O)N/N=C/c2cc(I)cc(I)c2O)c1	inactive
C[C@@H]1CCCCO[C@H](CN(C)C(=O)Nc2ccc(F)cc2)[C@@H](C)CN([C@@H](C)CO)C(=O)c2cc(NC(=O)c3ccccc3)ccc2O1	inactive
C[C@H]1CN([C@@H](C)CO)C(=O)Cc2cc(NC(=O)Cc3ccccc3)ccc2O[C@@H]1CN(C)C(=O)Nc1cccc2ccccc12	inactive
C[C@@H]1CN([C@H](C)CO)C(=O)c2cc(C#CCN(C)C)cnc2O[C@H]1CN(C)Cc1ccc(C(=O)O)cc1	inactive
Cn1c(C(=O)N[C@H](CO)Cc2c[nH]c3ccccc23)cc(=O)n(C)c1=O	inactive
CC(C)C(=O)NCc1nnnn1-c1ccccc1	inactive
C[C@H](CO)N1C[C@H](C)[C@H](CN(C)Cc2ccc(Cl)c(Cl)c2)Oc2ccc(NC(=O)Nc3ccc4c(c3)OCO4)cc2C1=O	inactive
Cc1cc(Nc2ncc(Cl)c(Nc3ccccc3S(=O)(=O)C(C)C)n2)c(OC(C)C)cc1C1CCNCC1	active
O=C1CCNc2cc3ccccc3cc21	active
C[C@@H]1CCCCO[C@H](CN(C)S(=O)(=O)c2cccs2)[C@H](C)CN([C@@H](C)CO)C(=O)c2cc(NC(=O)c3ccccc3)ccc2O1	inactive
CN(C)CCCNC(=O)C[C@@H]1C=C[C@@H](NC(=O)Cc2cccnc2)[C@H](CO)O1	inactive
Cc1noc(C)c1NC(=O)N(C)C[C@@H]1Oc2c(NC(=O)c3ccc(-c4nccs4)cc3)cccc2C(=O)N([C@H](C)CO)C[C@@H]1C	inactive
CC(C)(Sc1cc(C(C)(C)C)c(O)c(C(C)(C)C)c1)Sc1cc(C(C)(C)C)c(OC(=O)CCC(=O)O)c(C(C)(C)C)c1	active
C[C@@H]1CN([C@H](C)CO)C(=O)c2cc(NC(=O)Nc3ccc(C(F)(F)F)cc3)ccc2O[C@@H](C)CCCCO[C@@H]1CN(C)C(=O)c1ccccc1	active
COc1ccc(CN(C)C[C@H]2OCCCC[C@H](C)Oc3ccc(NS(=O)(=O)c4ccc(OC)cc4)cc3C(=O)N([C@H](C)CO)C[C@H]2C)cc1	inactive
C[C@@H]1CCCCO[C@H](CN(C)C(=O)Nc2ccc(C(F)(F)F)cc2)[C@H](C)CN([C@H](C)CO)C(=O)c2cc(N(C)C)ccc2O1	inactive
C[C@H](CO)N1C[C@H](C)[C@H](CN(C)C(=O)C2CCC2)Oc2cc(C#Cc3ccncc3)ccc2S1(=O)=O	inactive
Cc1noc(C)c1S(=O)(=O)Nc1ccc2c(c1)C(=O)N([C@H](C)CO)C[C@@H](C)[C@@H](CN(C)S(C)(=O)=O)OCCCC[C@H](C)O2	inactive
O=C(C[C@@H]1CC[C@H]2[C@@H](COC[C@H](O)CN2S(=O)(=O)c2ccc(F)cc2)O1)N[C@H]1CCN(Cc2ccccc2)C1	inactive
C[C@@H]1CN([C@@H](C)CO)C(=O)c2cc(NC(=O)NC3CCCCC3)ccc2O[C@@H](C)CCCCO[C@@H]1CN(C)Cc1ccc(C(F)(F)F)cc1	inactive
COc1ccc2c3c([nH]c2c1)[C@@H](CO)N(Cc1ccc(cc1)Cl)C[C@]13CCN(CCc2ccccc2)CC1	active
C[C@H]1CN([C@@H](C)CO)C(=O)Cc2cc(NC(=O)C3CC3)ccc2O[C@H]1CN(C)S(=O)(=O)c1ccc(F)cc1	inactive

Source: the antibiotic and cytotoxicity screens of Wong et al. (2023)
